Reference: PubChem BioAssay (EPA / NIEHS)
Results filed as inconclusive are left out. Activity calls are given as the source filed them. Rule for the calls, unless noted: active = hit-call score of the fitted dose curve at least 0.9, where 1 is the maximum; inactive = score below 0.9.

How the values were obtained:
[1] = read-out: Human Leukocyte Antigen - DR isotype (HLADR), HLA-DRA (gene 3122); experiment: BSK_BE3C_HLADR: BioMAP Diversity Plus: BE3C Assay for Human Leukocyte Antigen - DR isotype (HLADR) Biomarker Activity (AID 2283032); conditions: primary human bronchial epithelial cells; actives raise or lower the signal
Summary of the method: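 BioMAP BE3C format: human bronchial epithelium, 24 h compound treatment, ELISA detection of HLA-DR, with bidirectional analysis relative to DMSO.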

[2] = read-out: TIMP metallopeptidase inhibitor 2 (TIMP2), TIMP2 (gene 7077); experiment: BSK_KF3CT_TIMP2: BioMAP Diversity Plus: KF3CT Assay for TIMP metallopeptidase inhibitor 2 (TIMP2) Biomarker Activity (AID 2283071); conditions: primary human keratinocytes with fibroblasts; actives raise or lower the signal
Summary of the method: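 Measurements come from ELISA detection of TIMP-2 at 24 hours in a dosed human keratinocyte and foreskin fibroblast co-culture. DMSO serves as negative control and baseline.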

[3] = read-out: urokinase plasminogen activator (uPA), PLAU (gene 5328); experiment: BSK_KF3CT_uPA: BioMAP Diversity Plus: KF3CT Assay for urokinase plasminogen activator (uPA) Biomarker Activity (AID 2283075); conditions: primary human keratinocytes with fibroblasts; actives raise or lower the signal
Summary of the method: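 Values derive from bidirectional fitting against DMSO controls. Keratinocyte/foreskin fibroblast co-cultures received chemical; 24 h later uPA was detected by ELISA, with SRB total-protein staining in parallel wells for overt cytotoxicity.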

[4] = read-out: CD40, CD40 (gene 958); experiment: BSK_LPS_CD40: BioMAP Diversity Plus: LPS Assay for CD40 Biomarker Activity (AID 2283076); conditions: primary human HUVEC with PBMC; actives raise or lower the signal
Summary of the method: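 Using a multiplexed primary human co-culture (umbilical vein endothelium plus PBMC), CD40 was read by ELISA 24 h after dosing, with cytotoxicity tracked by sulforhodamine B staining of parallel cultures and activity fitted bidirectionally versus DMSO.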

[5] = read-out: E-selectin (Homo sapiens) (UniProt P16581); experiment: BSK_LPS_Eselectin: BioMAP Diversity Plus: LPS Assay for Eselectin Biomarker Activity (AID 2283077); conditions: primary human HUVEC with PBMC; actives raise or lower the signal
Summary of the method: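 Dose chemical onto LPS-driven HUVEC/PBMC co-culture; after 24 h, run ELISA for E-selectin; fit up- and down-going responses relative to DMSO control.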

[6] = read-out: Interleukin-8 (IL8), CXCL8 (gene 3576); experiment: BSK_LPS_IL8: BioMAP Diversity Plus: LPS Assay for Interleukin-8 (IL8) Biomarker Activity (AID 2283078); conditions: primary human HUVEC with PBMC; actives raise or lower the signal
Summary of the method: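 In this LPS system, chemical-treated human umbilical vein endothelium/PBMC co-cultures were harvested at 24 h for IL-8 ELISA.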

[7] = BSK_LPS_SRB: Viability Assessment in the BioMAP Diversity Plus: LPS Assay (AID 2283079); conditions: primary human HUVEC with PBMC;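 note: total protein by sulforhodamine B absorbance as a cytotoxicity measure; measured one day after compound addition; fitted in both directions against DMSO so loss or gain of signal counts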
Summary of the method: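 Cytotoxicity endpoint in human endothelial–PBMC co-culture: 24 h exposure, then SRB (0.1%) staining, 560 nm read.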

[8] = read-out: Monocyte Chemoattractant Protein-1 (MCP1), CCL2 (gene 6347); experiment: BSK_LPS_MCP1: BioMAP Diversity Plus: LPS Assay for Monocyte Chemoattractant Protein-1 (MCP1) Biomarker Activity (AID 2283081); conditions: primary human HUVEC with PBMC; actives raise or lower the signal
Summary of the method: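 Values derive from bidirectional fitting against DMSO of ELISA-measured MCP-1 in a human primary endothelial and mononuclear cell co-culture, 24 h after chemical addition under LPS activation.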

[9] = read-out: Macrophage colony-stimulating factor (MCSF), CSF1 (gene 1435); experiment: BSK_LPS_MCSF: BioMAP Diversity Plus: LPS Assay for Macrophage colony-stimulating factor (MCSF) Biomarker Activity (AID 2283083); conditions: primary human HUVEC with PBMC; actives raise or lower the signal
Summary of the method: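 Bidirectional fit versus DMSO of ELISA-measured M-CSF in co-cultured human umbilical vein endothelial cells and PBMC, sampled 24 h after dosing.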

[10] = read-out: Tissue Factor, F3 (gene 2152); experiment: BSK_LPS_TissueFactor: BioMAP Diversity Plus: LPS Assay for Tissue Factor Biomarker Activity (AID 2283084); conditions: primary human HUVEC with PBMC; actives raise or lower the signal
Summary of the method: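 Read-out: CD142 ELISA, 24 h. System: LPS-driven human endothelial/PBMC co-culture. Analysis: up- or down-signal fitted against DMSO.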

[11] = read-out: Vascular cell adhesion molecule 1 (VCAM1), VCAM1 (gene 7412); experiment: BSK_LPS_VCAM1: BioMAP Diversity Plus: LPS Assay for Vascular cell adhesion molecule 1 (VCAM1) Biomarker Activity (AID 2283086); conditions: primary human HUVEC with PBMC; actives raise or lower the signal
Summary of the method: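 Measured by ELISA: VCAM-1 in LPS-activated HUVEC/PBMC co-cultures 24 h after treatment. Values reflect bidirectional fitting with DMSO as baseline.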

[12] = read-out: CD38, CD38 (gene 952); experiment: BSK_SAg_CD38: BioMAP Diversity Plus: SAg Assay for CD38 Biomarker Activity (AID 2283087); conditions: primary human HUVEC with PBMC; actives raise or lower the signal
Summary of the method: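 Measures CD38 on a human endothelial/PBMC co-culture driven by SEB and TSST-1, 24 h after compound exposure, using ELISA with fluorescence detection; DMSO defines baseline for bidirectional curve fitting.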

[13] = read-out: CD69, CD69 (gene 969); experiment: BSK_SAg_CD69: BioMAP Diversity Plus: SAg Assay for CD69 Biomarker Activity (AID 2283089); conditions: primary human HUVEC with PBMC; actives raise or lower the signal
Summary of the method: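 Values derive from bidirectional fitting relative to DMSO vehicle. Cells: umbilical vein endothelium plus peripheral blood mononuclear cells, treated 24 h before fluorescent ELISA for CD69.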

[14] = read-out: Monocyte Chemoattractant Protein-1 (MCP1), CCL2 (gene 6347); experiment: BSK_SAg_MCP1: BioMAP Diversity Plus: SAg Assay for Monocyte Chemoattractant Protein-1 (MCP1) Biomarker Activity (AID 2283090); conditions: primary human HUVEC with PBMC; actives raise or lower the signal
Summary of the method: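 Values derive from bidirectional fitting of ELISA-measured MCP1 against DMSO controls. Readings were taken 24 h after dosing human vascular endothelial cells co-cultured with peripheral blood mononuclear cells under superantigen stimulation.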

[15] = read-out: E-selectin (Homo sapiens) (UniProt P16581); experiment: BSK_SAg_Eselectin: BioMAP Diversity Plus: SAg Assay for Eselectin Biomarker Activity (AID 2283091); conditions: primary human HUVEC with PBMC; actives raise or lower the signal
Summary of the method: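 Endpoint values derive from bidirectional fitting relative to DMSO, using ELISA-measured E-selectin in a human vascular co-culture (umbilical vein endothelium plus PBMC) sampled 24 h after dosing.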

[16] = read-out: Interleukin-8 (IL8), CXCL8 (gene 3576); experiment: BSK_SAg_IL8: BioMAP Diversity Plus: SAg Assay for Interleukin-8 (IL8) Biomarker Activity (AID 2283094); conditions: primary human HUVEC with PBMC; actives raise or lower the signal
Summary of the method: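 Primary human endothelial cells with PBMC, exposed 24 h; IL-8 determined by ELISA, analysed bidirectionally relative to DMSO.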

[17] = molecular target: Retinoic acid receptor alpha (Homo sapiens) (UniProt P10276); experiment: ATG_DR5_RAR_CIS: Attagene CIS-FACTORIAL HepG2 Assay for human Retinoic Acid Receptor Alpha (RARE), DR5 submotif (AID 2282934); conditions: HepG2 Attagene cis-factorial RARE DR5 reporter, mRNA; actives raise or lower the signal
Retinoic acid receptor alpha (Homo sapiens), sequence (P10276 whole entry, looked up): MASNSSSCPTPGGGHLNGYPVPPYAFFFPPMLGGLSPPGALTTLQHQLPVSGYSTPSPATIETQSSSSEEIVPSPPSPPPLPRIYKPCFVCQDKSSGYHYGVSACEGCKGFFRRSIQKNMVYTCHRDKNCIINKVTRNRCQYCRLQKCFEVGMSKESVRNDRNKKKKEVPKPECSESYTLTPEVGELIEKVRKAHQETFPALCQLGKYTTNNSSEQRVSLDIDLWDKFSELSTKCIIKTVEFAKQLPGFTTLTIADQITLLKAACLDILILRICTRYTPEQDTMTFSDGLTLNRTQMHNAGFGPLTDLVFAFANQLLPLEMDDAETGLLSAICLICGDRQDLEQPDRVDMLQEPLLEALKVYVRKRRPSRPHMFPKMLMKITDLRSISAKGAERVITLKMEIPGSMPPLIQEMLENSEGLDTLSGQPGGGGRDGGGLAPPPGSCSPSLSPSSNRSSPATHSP
Summary of the method: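 Transfected HepG2 reporter cells are exposed to chemicals for 24 h. Then RNA is extracted and the DR5 element reporter transcript is measured by RT-PCR and capillary electrophoresis, with bidirectional curve fitting relative to DMSO.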

[18] = read-out: Vascular endothelial growth factor receptor 2 (Homo sapiens) (UniProt P35968); experiment: BSK_4H_VEGFRII: BioMAP Diversity Plus: 4H Assay for Vascular endothelial growth factor receptor 2 (VEGFR2) Biomarker Activity (AID 2283031); conditions: primary human endothelial cells (HUVEC); actives raise or lower the signal
Summary of the method: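 In this multiplexed HUVEC system, biomarker ELISA was performed after 24 h chemical exposure. Parallel SRB staining (TCA fixation, 560 nm) tracked cytotoxicity; DMSO served as baseline.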

[19] = read-out: C-C motif chemokine 2 (Homo sapiens) (UniProt P13500); experiment: BSK_KF3CT_MCP1: BioMAP Diversity Plus: KF3CT Assay for Monocyte Chemoattractant Protein 1 (MCP1/CCL2) Biomarker Activity (AID 2283073); conditions: primary human keratinocytes with fibroblasts; actives raise or lower the signal
Summary of the method: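 Biomarker MCP-1 is measured by ELISA in primary human keratinocytes co-cultured with foreskin fibroblasts, 24 h after chemical treatment; DMSO serves as the negative control and activity baseline.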

[20] = molecular target: Estrogen receptor (Homo sapiens) (UniProt P03372); experiment: ATG_ERa_TRANS: Attagene TRANS-FACTORIAL HepG2 Assay for human Estrogen Receptor alpha (ERa) (AID 2282970; active = hit-call score of the fitted dose curve at least 0.9, where 1 is the maximum); conditions: HepG2 Attagene TRANS ERa GAL4 reporter, mRNA
Estrogen receptor (Homo sapiens), sequence (P03372 whole entry, looked up, the tested form may be a part): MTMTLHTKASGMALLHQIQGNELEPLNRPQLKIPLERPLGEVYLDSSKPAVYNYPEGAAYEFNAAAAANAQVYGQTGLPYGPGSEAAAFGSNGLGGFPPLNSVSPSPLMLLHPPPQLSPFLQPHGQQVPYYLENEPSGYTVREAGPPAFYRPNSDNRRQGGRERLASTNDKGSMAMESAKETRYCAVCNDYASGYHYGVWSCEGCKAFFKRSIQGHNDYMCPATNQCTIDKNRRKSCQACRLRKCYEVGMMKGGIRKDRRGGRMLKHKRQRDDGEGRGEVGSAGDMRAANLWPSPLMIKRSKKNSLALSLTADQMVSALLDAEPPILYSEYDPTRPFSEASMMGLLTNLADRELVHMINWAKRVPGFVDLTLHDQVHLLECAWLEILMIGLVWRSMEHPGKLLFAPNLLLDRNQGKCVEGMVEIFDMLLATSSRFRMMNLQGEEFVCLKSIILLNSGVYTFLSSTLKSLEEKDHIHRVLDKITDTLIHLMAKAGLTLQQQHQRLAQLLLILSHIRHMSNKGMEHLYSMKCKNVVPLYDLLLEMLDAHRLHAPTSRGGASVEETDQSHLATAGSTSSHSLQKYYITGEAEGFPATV
Summary of the method: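 Signal derives from fluorescence of labelled reporter PCR fragments separated by capillary electrophoresis. HepG2 cells transiently carrying multiple GAL4-UAS reporter units were treated 24 hours, and induction above DMSO baseline was fitted as activity.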

E-selectin (Homo sapiens), sequence (P16581 whole entry, looked up): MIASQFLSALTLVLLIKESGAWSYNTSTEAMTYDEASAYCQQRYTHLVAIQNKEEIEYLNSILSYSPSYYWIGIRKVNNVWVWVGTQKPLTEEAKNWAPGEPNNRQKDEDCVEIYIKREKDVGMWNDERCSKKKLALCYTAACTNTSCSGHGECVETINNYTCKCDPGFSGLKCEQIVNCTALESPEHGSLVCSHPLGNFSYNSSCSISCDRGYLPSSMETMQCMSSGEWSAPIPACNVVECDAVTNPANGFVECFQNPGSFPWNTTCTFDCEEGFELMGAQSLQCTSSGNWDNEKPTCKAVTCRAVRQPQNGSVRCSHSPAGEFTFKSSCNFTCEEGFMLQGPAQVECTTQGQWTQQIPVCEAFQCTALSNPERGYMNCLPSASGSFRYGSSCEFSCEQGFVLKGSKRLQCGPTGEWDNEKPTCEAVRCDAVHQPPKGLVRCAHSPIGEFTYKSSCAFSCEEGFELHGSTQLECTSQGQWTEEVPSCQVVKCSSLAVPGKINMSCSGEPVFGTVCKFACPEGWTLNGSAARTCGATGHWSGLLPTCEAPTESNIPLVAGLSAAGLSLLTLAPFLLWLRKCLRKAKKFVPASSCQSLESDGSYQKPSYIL

Question: Which outcome [1] does the source give for `COc1ccc(CO)cc1` here?
Answer: inactive

Question: And the outcome [2]?
Answer: inactive

Question: What about the outcome [3] of the same compound?
Answer: inactive

Question: And the outcome [4]?
Answer: inactive

Question: What about the outcome [5] of the same compound?
Answer: inactive

Question: And the outcome [6]?
Answer: inactive

Question: And the outcome [7]?
Answer: inactive

Question: And the outcome [8]?
Answer: inactive

Question: What about the outcome [9] of the same compound?
Answer: inactive

Question: And the outcome [10]?
Answer: inactive

Question: And the outcome [11]?
Answer: inactive

Question: And the outcome [12]?
Answer: inactive

Question: What about the outcome [13] of the same compound?
Answer: inactive

Question: And the outcome [14]?
Answer: inactive

Question: What about the outcome [15] of the same compound?
Answer: inactive

Question: What about the outcome [16] of the same compound?
Answer: inactive

Question: For `CCC(=O)c1ccc(Cl)cc1`, which outcome [17] is on record?
Answer: inactive

Question: With `C#CC1(O)CCCCC1` as the compound, how does the outcome [17] read?
Answer: inactive

Question: With `Oc1cc(Cl)ccc1Cl` as the compound, how does the outcome [18] read?
Answer: inactive

Question: And the outcome [1]?
Answer: inactive

Question: What about the outcome [2] of the same compound?
Answer: inactive

Question: What about the outcome [19] of the same compound?
Answer: inactive

Question: And the outcome [3]?
Answer: inactive

Question: And the outcome [4]?
Answer: inactive

Question: And the outcome [5]?
Answer: inactive

Question: And the outcome [6]?
Answer: inactive

Question: What about the outcome [7] of the same compound?
Answer: inactive

Question: What about the outcome [8] of the same compound?
Answer: inactive

Question: And the outcome [9]?
Answer: inactive

Question: What about the outcome [10] of the same compound?
Answer: inactive

Question: And the outcome [11]?
Answer: inactive

Question: And the outcome [12]?
Answer: inactive

Question: And the outcome [13]?
Answer: inactive

Question: What about the outcome [14] of the same compound?
Answer: inactive

Question: And the outcome [15]?
Answer: inactive

Question: What about the outcome [16] of the same compound?
Answer: inactive

Question: Which outcome [18] does the source give for `O=c1[nH]c(Cl)c(Cl)cc1Cl` here?
Answer: inactive

Question: And the outcome [1]?
Answer: inactive

Question: And the outcome [2]?
Answer: inactive

Question: And the outcome [19]?
Answer: inactive

Question: And the outcome [3]?
Answer: inactive

Question: And the outcome [4]?
Answer: inactive

Question: What about the outcome [5] of the same compound?
Answer: inactive

Question: And the outcome [6]?
Answer: inactive

Question: What about the outcome [7] of the same compound?
Answer: inactive

Question: And the outcome [8]?
Answer: inactive

Question: And the outcome [9]?
Answer: inactive

Question: What about the outcome [10] of the same compound?
Answer: inactive

Question: And the outcome [11]?
Answer: inactive

Question: What about the outcome [12] of the same compound?
Answer: inactive

Question: What about the outcome [13] of the same compound?
Answer: inactive

Question: And the outcome [14]?
Answer: inactive

Question: What about the outcome [15] of the same compound?
Answer: inactive

Question: What about the outcome [16] of the same compound?
Answer: inactive

Question: Which outcome [17] does the source give for `CC(C)c1ccc(O)cc1` here?
Answer: inactive

Question: With `CCN(CC)C(=S)S` as the compound, how does the outcome [20] read?
Answer: inactive

Question: Which AC50 [20] does the source give for `Nc1ccccc1C(=O)Oc1ccc2ccccc2c1` here?
Answer: 12.8 µM (active)

Question: Which results are given for `CC(=O)/C=C/c1ccccc1`?
Answer: outcome [18]: inactive; AC50 [1]: 3.97 µM (active); outcome [2]: inactive; outcome [19]: inactive; outcome [3]: inactive; AC50 [4]: 20 µM (active); AC50 [5]: 31.1 µM (active); AC50 [6]: 20 µM (active); outcome [7]: inactive; outcome [8]: inactive; AC50 [9]: 16.9 µM (active); outcome [10]: inactive; AC50 [11]: 20 µM (active); outcome [12]: inactive; outcome [13]: inactive; outcome [14]: inactive; outcome [15]: inactive; outcome [16]: inactive
